Active and inactive are the calls of the source.
Key:
[1] = anti-His antibody binders, primary screen, artefact control for SMM control protein annotation, biochemical, small-molecule microarray, 635 nm fluorescence (AID 1128); details: anti-His Alexa647 antibody binding, higher = more signal;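 note: score merges feature fluorescence with signal-to-noise for each printed compound spot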
[2] = system: Human papillomavirus type 1a E7 protein (residues 1-88); assay: HPV1a E7 small-molecule binders, primary screen, biochemical, small-molecule microarray, residues 1-88, 635 nm (AID 1129); details: small-molecule microarray binding, fluorescence 635 nm; higher = more signal
[3] = target: Focal adhesion kinase 1 (Homo sapiens) (UniProt Q05397); assay: small-molecule microarray binders of FAK, primary screen, biochemical, 635/667 nm fluorescence, BSA, DTT (AID 1130); details: PTK2 binding, 635 nm fluorescence, higher = more signal;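 note: composite of spot emission at 667 nm and signal to noise over triplicate slides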
[4] = system: Fibrinogen (Alexa647-labelled); assay: fibrinogen binders on compound microarrays, profiling panel, artefact control for SMM control-protein annotation, biochemical, small-molecule microarray, 635/667 nm fluorescence (AID 1131); details: fibrinogen-A647 binding fluorescence, higher = more signal;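 note: z-score merges 667 nm fluorescence with per-spot signal-to-noise over triplicate slides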
[5] = target: Follistatin (Homo sapiens) (UniProt P19883); assay: follistatin binders on small-molecule microarrays, primary screen, biochemical, small-molecule microarray, 635/667 nm fluorescence (AID 1132); details: FST binding, 635 nm fluorescence, higher = more signal
[6] = target: Fibroblast growth factor 2 (Homo sapiens) (UniProt P09038); assay: FGF2 binders on small-molecule microarrays, primary screen, biochemical, small-molecule microarray, 635/667 nm fluorescence (AID 1133); details: small-molecule microarray binding, FGF2, fluorescence 635/667; higher = more signal
[7] = mitochondrial membrane potential change in A549 cells, profiling panel, cell-based, JC-1 fluorescence, basal, 24 h, 100 nL (AID 1138); details: higher = more signal;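 note: A549 lung adenocarcinoma cells under basal conditions with no added stimulus; test concentration not given here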
Lefty1 = Lefty1 binders on small-molecule microarrays, primary screen, biochemical, small-molecule microarray, 635/667 nm fluorescence (AID 1139); details: small-molecule microarray binding, fluorescence 635/667; higher = more signal
[8] = system: wheat germ agglutinin (Triticum aestivum), Alexa647-labelled; assay: wheat germ agglutinin binders on compound microarrays, profiling panel, artefact control for SMM control-protein annotation, biochemical, small-molecule microarray, 635/667 nm fluorescence (AID 1140); details: WGA-A647 binding, 635 nm fluorescence, higher = more signal;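 note: score merges 667 nm feature emission with signal to noise over triplicate slides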
[9] = target: Luciferin 4-monooxygenase (Photinus pyralis) (UniProt P08659); assay: firefly luciferase enzyme inhibitors, primary screen, biochemical, luminescence, purified enzyme, 2006 set (AID 1141); details: SteadyGlo luminescence, 30 min, higher = more signal, called active from +8 up or from −8 down;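 note: cell-free assay with purified firefly luciferase at 100 ng per well in PBS; test concentration not given here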
Chain of Luciferin 4-monooxygenase (Photinus pyralis) (P08659 whole entry, looked up): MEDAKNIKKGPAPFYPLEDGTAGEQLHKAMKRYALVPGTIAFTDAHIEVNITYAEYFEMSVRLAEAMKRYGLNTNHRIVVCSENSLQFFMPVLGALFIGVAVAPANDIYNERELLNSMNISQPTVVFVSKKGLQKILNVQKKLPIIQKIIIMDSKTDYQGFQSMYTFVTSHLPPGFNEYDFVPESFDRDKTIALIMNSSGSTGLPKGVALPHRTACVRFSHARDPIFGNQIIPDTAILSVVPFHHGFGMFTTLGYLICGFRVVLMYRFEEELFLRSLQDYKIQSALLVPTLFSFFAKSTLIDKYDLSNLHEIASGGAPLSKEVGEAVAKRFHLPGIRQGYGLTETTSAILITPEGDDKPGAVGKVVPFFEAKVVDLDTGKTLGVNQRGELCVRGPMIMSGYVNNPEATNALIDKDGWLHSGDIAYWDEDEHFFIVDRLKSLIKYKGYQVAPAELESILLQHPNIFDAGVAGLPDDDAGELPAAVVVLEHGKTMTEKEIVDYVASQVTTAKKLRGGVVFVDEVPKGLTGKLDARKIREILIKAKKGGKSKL

Chain of Focal adhesion kinase 1 (Homo sapiens) (Q05397 whole entry, looked up): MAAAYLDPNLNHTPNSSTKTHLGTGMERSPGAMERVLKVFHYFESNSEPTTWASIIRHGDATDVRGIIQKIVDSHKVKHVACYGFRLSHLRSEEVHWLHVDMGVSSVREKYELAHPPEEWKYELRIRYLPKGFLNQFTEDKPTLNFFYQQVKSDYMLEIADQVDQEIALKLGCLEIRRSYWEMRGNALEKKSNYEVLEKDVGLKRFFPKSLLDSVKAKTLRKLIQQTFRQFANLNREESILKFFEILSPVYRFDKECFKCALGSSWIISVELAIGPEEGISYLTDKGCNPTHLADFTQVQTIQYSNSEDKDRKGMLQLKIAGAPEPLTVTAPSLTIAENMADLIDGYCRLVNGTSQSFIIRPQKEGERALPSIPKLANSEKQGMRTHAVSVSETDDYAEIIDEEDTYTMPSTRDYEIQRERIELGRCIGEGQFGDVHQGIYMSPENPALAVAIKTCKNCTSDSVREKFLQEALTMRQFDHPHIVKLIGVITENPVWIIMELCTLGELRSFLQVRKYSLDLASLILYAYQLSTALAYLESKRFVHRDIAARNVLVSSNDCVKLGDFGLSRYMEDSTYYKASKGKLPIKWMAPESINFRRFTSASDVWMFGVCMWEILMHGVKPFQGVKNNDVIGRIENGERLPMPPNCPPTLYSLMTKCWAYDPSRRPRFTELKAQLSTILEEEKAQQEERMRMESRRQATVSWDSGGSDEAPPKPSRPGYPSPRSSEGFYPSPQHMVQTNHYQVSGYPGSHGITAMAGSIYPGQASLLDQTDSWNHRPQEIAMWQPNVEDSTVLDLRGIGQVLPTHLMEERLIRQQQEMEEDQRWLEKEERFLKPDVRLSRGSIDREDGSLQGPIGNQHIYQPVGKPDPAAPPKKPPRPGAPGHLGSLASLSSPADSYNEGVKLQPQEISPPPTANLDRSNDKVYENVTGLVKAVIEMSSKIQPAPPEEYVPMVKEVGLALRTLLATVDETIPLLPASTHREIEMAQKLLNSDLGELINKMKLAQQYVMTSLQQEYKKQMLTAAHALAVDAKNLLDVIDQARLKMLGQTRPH
Chain of Fibroblast growth factor 2 (Homo sapiens) (P09038 whole entry, looked up): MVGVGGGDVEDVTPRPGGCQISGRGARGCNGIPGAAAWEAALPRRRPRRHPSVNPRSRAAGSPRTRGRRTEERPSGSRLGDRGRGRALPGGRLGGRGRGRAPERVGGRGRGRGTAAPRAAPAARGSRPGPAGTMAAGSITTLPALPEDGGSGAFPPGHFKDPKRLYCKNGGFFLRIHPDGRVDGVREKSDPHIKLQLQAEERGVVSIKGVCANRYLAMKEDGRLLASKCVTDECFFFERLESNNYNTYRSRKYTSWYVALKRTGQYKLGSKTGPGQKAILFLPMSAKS
Chain of Follistatin (Homo sapiens) (P19883 whole entry, looked up): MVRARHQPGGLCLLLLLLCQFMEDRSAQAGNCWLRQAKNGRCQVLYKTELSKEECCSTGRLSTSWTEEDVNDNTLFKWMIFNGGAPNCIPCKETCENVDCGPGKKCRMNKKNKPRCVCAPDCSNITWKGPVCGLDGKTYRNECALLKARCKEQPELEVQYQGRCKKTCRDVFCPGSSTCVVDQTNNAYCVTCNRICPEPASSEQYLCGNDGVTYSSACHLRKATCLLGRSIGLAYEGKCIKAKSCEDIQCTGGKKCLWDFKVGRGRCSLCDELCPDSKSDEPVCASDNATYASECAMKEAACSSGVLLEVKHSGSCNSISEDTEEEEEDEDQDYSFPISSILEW

| Structure (SMILES) | composite z-score [1] | composite z-score [2] | composite z-score [3] | composite z-score [4] | composite z-score [5] | composite z-score [6] | z-score [7] | composite z-score (Lefty1) | composite z-score [8] | z-score [9] |
| --- | --- | --- | --- | --- | --- | --- | --- | --- | --- | --- |
| CCOC(=O)C1=CCC(c2ccc(C#N)cc2)N(S(=O)(=O)c2ccc(C)cc2)C1 (stereo not given) | 1.64 | 1.2 | 0.047 | 0.824 | 0.552 | 0.168 | -0.142 | -0.303 | 1.19 | 0.115 (inactive) |
| COC(=O)c1ccc(C(O)C2C=CC3C(=O)N(c4ccccc4)C(=O)C3N2Nc2ccc(C#N)cc2)o1 (stereo not given) | 0.355 | 0.889 | 0.303 | 1 | 0.62 | 0.275 | 0.385 | -0.0841 | 0.475 | -1.32 (inactive) |
| CC(C)CNC(=O)[C@@]1(c2ccc([N+](=O)[O-])cc2)CC(=O)N(CC23CC4CC(CC(C4)C2)C3)[C@@H]1c1ccc(CO)cc1I | 1.33 | 1.14 | 0.775 | 0.635 | 1.39 | 1.31 | 1.12 | 1.12 | 0.352 | -0.447 (inactive) |
| CS(=O)(=O)CCOC(=O)C1=CC(CCCO)=CC(c2cccs2)N(Cc2cc3c(cc2Br)OCO3)C=C1C(=O)OCCS(C)(=O)=O (stereo not given) | 1.16 | 1.21 | 1.11 | 1.01 | 1.28 | 0.564 | 1.26 | 1.22 | 1.05 | -1.16 (inactive) |
| O=c1cccc(C=Cc2ccccc2)o1 | -0.23 | -0.191 | -0.599 | -0.58 | -0.723 | -1.63 | 0.302 | -0.282 | -0.531 | 1.35 (inactive) |
| CC(C)(C)N1CC=CC23O[C@@H]4C=CCOC(=O)[C@@H]4[C@H]2C(=O)N(CCCCCO)[C@@H]3C1=O (stereo not given in full) | 3.57 | -1.45 | -0.758 | -2.1 | -0.889 | -0.326 | -0.879 | -1.17 | -1.31 | 0.107 (inactive) |
| O=C1N(CCS(=O)(=O)c2ccccc2)c2ccccc2C[C@@]12COC(c1ccc(OCCCO)cc1)=N2 | 2.83 | 1.25 | 1.16 | 0.962 | 1.28 | 0.87 | -0.0718 | 0.222 | 0.611 | -1.63 (inactive) |
| O=C1OCCC=C[C@H]2OC34C=CCN(Cc5ccccc5)C(=O)[C@H]3N(CCCCCCO)C(=O)[C@@H]4C12 (stereo not given in full) | 0.0899 | -0.374 | -0.574 | -0.873 | -0.0109 | -1.02 | 0.544 | 0.798 | -0.828 | 0.467 (inactive) |
| CO[C@H]1O[C@H](CO)[C@@H](OC(=O)Nc2ccc3c(c2)OCO3)[C@H](OC(=O)Nc2ccccc2)[C@H]1OC(=O)Nc1ccccc1 | 1.77 | 1.28 | 0.927 | 0.995 | 1.32 | 0.924 | -0.925 | 1.29 | 0.928 | -0.546 (inactive) |
| CN1C(=O)C2C=CC(C(O)c3ccccn3)N(Nc3ccccc3)C2C1=O (stereo not given) | 0.621 | 0.302 | -0.187 | 1.03 | 0.563 | 0.213 | -0.633 | 0.125 | 0.489 | -1.12 (inactive) |
| COC(=O)[C@@]1(Cc2ccc(F)cc2)[C@H]2c3cc(C(=O)N4CCCC4)n(Cc4cccc5ccccc45)c3C[C@H]2CN1C(=O)c1ccccc1 | 1.98 | 1.28 | 2.08 | 0.83 | 0.0834 | -0.426 | 0.917 | -0.0668 | 1.06 | 0.943 (inactive) |
| CCOC(=O)C[C@H]1[C@H](OC(=O)c2ccc(-c3ccccc3)cc2)[C@@H](NC(=O)c2ccc3ccccc3c2)c2cc(OCCCO)ccc2N1C(=O)Cc1ccc(OC)cc1 | -0.034 | 0.401 | 0.463 | 0.536 | -0.187 | -0.0546 | -0.0901 | -0.154 | -0.006 | 1.13 (inactive) |
| O=C1O[C@H](c2ccccc2)[C@H](c2ccccc2)N2[C@H]1[C@@H](C(=O)O)[C@]1(C(=O)Nc3ccc(C#CC4=CCCCC4)cc31)[C@H]2c1ccc(OCCO)cc1 | 0.463 | 1.24 | 0.638 | 0.98 | 1.26 | 0.919 | -2.57 | 1.28 | 1.1 | -9.5 (active) |
| Cc1ccc(S[C@]2(C(=O)NC3CC3)CC(=O)N(Cc3ccccc3)[C@@H]2c2ccc(CO)cc2)cc1 | 0.116 | -0.663 | -0.526 | -0.816 | -0.432 | -0.596 | 0.424 | -0.663 | 0.222 | -0.585 (inactive) |
| CC(=O)Nc1cc(Br)ccc1C(=O)O | 0.0952 | 0.747 | -0.0817 | 0.805 | 0.0564 | -0.129 | 0.204 | -0.0658 | 0.625 | -0.592 (inactive) |
| CC(C)c1ccc(NN2C(C(O)c3ccc(N(C)C)cc3)C=CC3C(=O)N(c4ccccc4)C(=O)C32)cc1 (stereo not given) | 0.435 | 1.24 | 0.0061 | 0.96 | 1.25 | -0.321 | 0.594 | 0.273 | 0.923 | -0.943 (inactive) |

| Structure (SMILES) | composite z-score [1] | composite z-score [2] | composite z-score [3] | composite z-score [4] | composite z-score [5] | composite z-score [6] | z-score [7] | composite z-score (Lefty1) | composite z-score [8] | z-score [9] |
| --- | --- | --- | --- | --- | --- | --- | --- | --- | --- | --- |
| O=C(CS)NCCCCCCNC(=O)[C@H]1C[C@H]2C(=O)NCC(=O)N2[C@H]1c1ccc(O)cc1 | 0.0346 | -0.591 | 0.147 | -0.634 | 1.11 | 0.697 | 0.139 | -0.0467 | -0.223 | -0.199 (inactive) |
| CCOC(=O)C1=CC[C@@H](c2ccccc2)N(S(=O)(=O)c2ccc(C)cc2)[C@H]1C(=O)OCC | 0.558 | 1.2 | 1.17 | 0.0499 | 0.305 | -0.128 | 1.84 | -0.238 | 0.951 | 0.693 (inactive) |
| C=C[C@H](COC(C)=O)N(Cc1ccc(OC(C)=O)c(OC)c1)S(=O)(=O)c1ccc(Br)cc1 | 1.29 | 1.12 | -0.174 | 0.59 | 1.37 | 1.75 | 1.15 | 1.02 | 0.492 | 0.271 (inactive) |
| NC(=O)NCC#Cc1ccc2c(c1)[C@]1(C(=O)N2)[C@H](C(=O)N2CCCCCCC2)[C@H]2C(=O)O[C@H](c3ccccc3)[C@H](c3ccccc3)N2[C@@H]1c1ccc(OCCO)cc1 | -0.132 | 1.14 | 0.773 | 0.909 | 1.47 | 0.649 | -1.62 | 1.25 | 1.36 | -0.551 (inactive) |
| C=CCN1C(=O)[C@]2(O[C@H](CCO)[C@@H]([Si](C)(C)c3ccc(OC)cc3)[C@@H]2C)c2cc(NC(=O)[C@H](C)O)ccc21 | 1.58 | 1.22 | 0.937 | 0.762 | 0.222 | 0.313 | 0.388 | 0.673 | 0.394 | -0.181 (inactive) |
| CC(C)N1C(=O)c2ccccc2[C@@H](C(=O)NCCCN(C)C)[C@@H]1c1ccc(CO)cc1 | 0.0674 | -0.163 | 1.13 | -0.305 | -0.631 | -0.521 | -0.864 | -1.12 | 0.705 | 0.571 (inactive) |
| CCOC(=O)C1=C[C@@H](CC)N(S(=O)(=O)c2ccc(C)cc2)[C@H]1c1ccccc1 | 0.862 | 1.21 | 1.33 | 0.928 | 0.431 | 0.261 | 2.94 | 0.0048 | 0.749 | 2.12 (inactive) |
| CCCCC=C[C@@H](NC(=O)c1ccco1)c1ccccc1 | 0.34 | -1.19 | -0.0668 | 1.01 | 0.487 | 0.133 | -0.881 | -0.337 | 0.653 | 2.18 (inactive) |
| Cc1ccc(S[C@]2(C(=O)NCc3ccccc3)CC(=O)N(Cc3ccccc3Cl)[C@@H]2c2ccc(CO)cc2I)cc1 | 2.92 | -0.162 | -0.0602 | 0.999 | 0.0508 | -0.871 | 0.00439 | -0.366 | 0.947 | 0.831 (inactive) |
| COCCOC(=O)N1C(=O)[C@@]2(c3cc(C#CCNC(N)=O)ccc31)[C@H](c1ccc(O)cc1)N1[C@H](c3ccccc3)[C@H](c3ccccc3)OC(=O)[C@H]1[C@@H]2C(=O)Nc1nc2ccccc2s1 | 0.0698 | 0.967 | 0.387 | 0.558 | 1.33 | 1.2 | -1.91 | 0.851 | 0.785 | -2.38 (inactive) |
| COC(=O)[C@@]1(Cc2ccccc2N=[N+]=[N-])COC(c2ccc(OCCCO)cc2)=N1 | 1.19 | 1.16 | 0.676 | 0.492 | 1.27 | 0.3 | 0.719 | -0.57 | 0.439 | -1.93 (inactive) |
| COCC1=C2[C@@H](CCc3ccccc3)OB(O)C[C@@H]2[C@@H]2C(=O)N(Cc3ccccc3)C(=O)[C@@H]2C1 | -0.0926 | -0.147 | -0.138 | 1 | 0.193 | -0.0119 | 0.092 | 0.261 | 0.397 | -0.683 (inactive) |
| CC(C)=CCCC(C)=CC(O)C1C=CC2C(=O)N(c3ccccc3)C(=O)C2N1Nc1ccccc1 (stereo not given) | 1.79 | 1.18 | 0.63 | 1.01 | 1.14 | 0.227 | -0.773 | 0.16 | 1.3 | 0.0145 (inactive) |
| C=CC[C@@]1(C(=O)N2CCOCC2)N=C(c2ccc(OCCCO)cc2)O[C@@H]1c1ccccc1N=[N+]=[N-] | 1.58 | 1.24 | 0.304 | 0.752 | 1.33 | 1.05 | 0.0318 | 0.135 | 1.13 | -11.4 (active) |
| C=CCOC(=O)[C@@H]1[C@H]2C(=O)O[C@H](c3ccccc3)[C@H](c3ccccc3)N2[C@H](c2ccc(OCCOC(=O)[C@@H]3C[C@@H]4C(=O)NCC(=O)N4[C@@H]3c3cccc(OCCO)c3)cc2)[C@@]12C(=O)Nc1ccc(I)cc12 | 1.26 | 1.17 | 0.259 | 0.615 | 1.32 | 1.31 | -1.21 | 0.914 | 0.449 | -0.408 (inactive) |

From PubChem BioAssay
